High-throughput results (PubChem BioAssay)
Rows were chosen to be rich in hits. Some 0.88% of all compounds tested hit in one or more screens of this group.
pAkt inh: blocks phosphorylation of Akt; Neuro2A IGF-stimulated pAkt S473 HTRF, 20 min; stronger effect = lower value; activity change, % for hits at 50 µM; 360,000 compounds, 0.32% hits; in the data active = activity change below about -80%; inconclusive = mostly about -51% to -80%; note: % is set by controls: 0 for no effect and ±100 for the full control effect
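Neuro2A cells (4,500/well, DMEM with 0.5% FBS) were treated with compound at a single 50 µM final concentration, stimulated with 6 nM IGF for 20 min at 37 °C, and lysed. Phospho-Akt Ser473 was read by HTRF as 665/615 ratio ×10^4.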
RGS4 inhibitor: human RGS4 inhibition | Transcreener GDP fluorescence polarization, RGS4-accelerated GTP hydrolysis | Potency, µM (doses to about 114 µM), for inactives: at the top dose activity change, negative = inhibition, actives largely listed as inhibitors | 390,000 compounds, 0.039% hits; note: potency is the fitted concentration of half-maximal effect; % is set by controls: 0 for no effect and ±100 for the full control effect; nearly all actives have a fitted effect of over 75% in size
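MLSMR compounds (23 nl, pin-transferred) preincubated 10 min at room temperature with a 500nM (2x) first reagent, then RGS4 at 900nM (2x) plus Transcreener GDP mix added; fluorescence polarization (620/688 nm) read before and after 90 min at 30 °C.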
Six1-Eya2 blk: inhibitors of human Six1/Eya2 interaction | AlphaScreen GST-Six1/His-Eya2 binding, biochemical; stronger effect = lower value | activity change, % (no concentration beside the values) | 360,000 compounds, 0.56% hits; in the data active = activity change below about -65%; inconclusive = mostly about -30% to -63%; note: % is set by controls: 0 for no effect and ±100 for the full control effect
Target sequence (O00167 whole entry, looked up): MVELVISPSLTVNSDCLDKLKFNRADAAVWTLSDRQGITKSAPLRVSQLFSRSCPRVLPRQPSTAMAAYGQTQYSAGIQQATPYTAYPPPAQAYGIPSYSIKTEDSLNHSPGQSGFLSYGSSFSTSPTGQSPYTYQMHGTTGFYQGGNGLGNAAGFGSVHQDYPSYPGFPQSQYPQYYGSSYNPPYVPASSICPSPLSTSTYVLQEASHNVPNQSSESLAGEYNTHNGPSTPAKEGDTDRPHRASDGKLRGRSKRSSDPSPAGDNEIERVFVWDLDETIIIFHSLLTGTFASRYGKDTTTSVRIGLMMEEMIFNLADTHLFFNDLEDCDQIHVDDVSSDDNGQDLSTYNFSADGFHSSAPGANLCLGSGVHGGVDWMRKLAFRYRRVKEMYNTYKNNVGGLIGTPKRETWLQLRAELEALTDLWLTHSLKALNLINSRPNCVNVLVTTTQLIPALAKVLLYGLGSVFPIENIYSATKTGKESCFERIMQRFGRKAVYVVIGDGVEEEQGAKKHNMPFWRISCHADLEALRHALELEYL
Target sequence (Q15475 whole entry, looked up): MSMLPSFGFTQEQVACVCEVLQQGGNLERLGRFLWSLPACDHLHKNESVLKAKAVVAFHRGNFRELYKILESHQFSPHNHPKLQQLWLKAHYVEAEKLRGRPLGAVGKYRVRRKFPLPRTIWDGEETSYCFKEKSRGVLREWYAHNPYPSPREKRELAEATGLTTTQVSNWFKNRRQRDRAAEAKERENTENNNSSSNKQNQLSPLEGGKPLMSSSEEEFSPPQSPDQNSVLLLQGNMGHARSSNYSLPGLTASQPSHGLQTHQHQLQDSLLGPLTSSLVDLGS
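AlphaScreen with GST-Six1 and His-Eya2 (5X mix: 250 nM and 500 nM), glutathione donor and nickel acceptor beads; buffer 50 mM Tris pH 8.0, 300 mM NaCl, 1 mM TCEP; 1 h at 37 C in the dark.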
CtBP-E1A inh: CtBP/E1A binding inhibition | AlphaScreen GST-E1A/His-CtBP binding, 1536-well; stronger effect = lower value | activity change, % (concentration not given with the values) | 340,000 compounds, 0.49% hits | AID 651724; in the data active = activity change below about -65%; inconclusive = mostly about -30% to -63%; note: % is set by controls: 0 for no effect and ±100 for the full control effect
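Homogeneous bead-based format: GST-tagged E1A captured on glutathione donor beads, His-tagged CtBP on nickel acceptor beads; compounds precede bead addition by 2 h at 37 °C.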
Glioma ERSR ind: ER stress response induction in glioma. 420,000 compounds, 0.02% hits. U87-MG GRP78 promoter luciferase reporter, 16 h. Potency, µM, inactives show top-dose activation, hits mostly activators; note: potency is the fitted concentration of half-maximal effect; series mostly up to about 76 µM; % of control where 0% means no effect; nearly all actives have a fitted effect of over 35% in size
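Stably transfected U87-MG human glioma cells carrying a GRP78-based luminescent sensor were seeded at 1000 cells/well, pin-dosed with compounds and incubated 16 h. Luciferase reagent was then added, and end-point luminescence was read after 10 min at room temperature.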
Numbers without * were called inactive; i = inactive; u = inconclusive; x = not tested or not shown; [ ] = remark or other dose. Unless noted, calls come from the whole dose curve; as a rule, active = well fitted curve in the direction sought with a large enough effect; inconclusive = small, poorly fitted or top-dose-only effect, or another doubt; inactive = no such curve, though single readings can be large; an effect the other way counts as inactive or inconclusive.

SMILES	pAkt inh	RGS4 inhibitor	Six1-Eya2 blk	CtBP-E1A inh	Glioma ERSR ind
Cc1ccc(Nc2cc(C)nn2-c2nc(C)cc(=O)[nH]2)cc1	i	6.4%	-81.9*	-81.4*	u
O=C(NCC1Cc2cccc(-c3cccnc3)c2O1)c1ccc2cc[nH]c2c1 (stereo not given)	x	x	x	x	-0.5%
COc1cc(/C=N/NC(=O)CN(Cc2ccccc2)S(=O)(=O)c2ccc3c(c2)OCCO3)ccc1O	i	-21.8%	-82.4*	-13.7	-0.7%
CC[C@H]1OC(=O)C[C@@H](O)[C@H](C)[C@@H](O[C@@H]2O[C@H](C)C[C@H](N(C)C)[C@@H]2O)[C@@H](CC=O)C[C@@H](C)C(=O)/C=C\[C@]2(C)O[C@H]2[C@@H]1C	x	x	x	x	-6.6%
Cc1cc(C(=O)Nc2ccccc2-c2nc(CNC(=O)c3cc4ccccc4cn3)c(C)o2)c(C)o1	x	x	x	x	-1.9%
Cc1ccc(CNc2ccc3nnc(-c4ccccc4)n3n2)cc1	i	-31.5%	-3.5	-2.2	-2.6%
Cc1ncc2c(c1CNS(=O)(=O)N(C)C)CCN(C(=O)/C=C/c1ccccc1F)C2	x	x	x	x	-2.2%
CCN(CC)c1ccc(N=Cc2ccc([N+](=O)[O-])o2)cc1	i	u	u	-23.4	-2.1%
O=S1(=O)N=C(N(CCO)/N=C/c2ccc(Cl)cc2)c2ccccc21	i	20.5%	u	x	-3.3%
Cc1nnc(-c2ccccc2)c(=O)n1/N=C/c1c(O)ccc2ccccc12	i	-43.1%	-93.8*	-1.4	-4.4%
COC(=O)C1CCN(Cc2ccc3c(c2)CN(C(=O)c2cc(C4CC4)on2)CCO3)CC1	x	x	x	x	0.2%
Cc1cc(C)nc(SCc2nnc(SCC(=O)Nc3ccc(C)c(C)c3)n2Cc2ccco2)n1	-109.7%*	0.5%	-3.9	-2.5	-2.7%
Cc1oc(-c2cccc(NC(=O)c3ccccn3)c2)nc1CNC(=O)C#Cc1ccccc1	x	x	x	x	-2.1%
COc1cc(/C=N/N(CCO)C2=NS(=O)(=O)c3ccccc32)cc(OC)c1OC	i	-11.6%[56.9 µM]	-65.5*	-90.4*	-2.5%
Cc1ccc(NC(=O)CCC(=O)N/N=C/c2cc([N+](=O)[O-])ccc2O)cc1	i	-19.7%	-87.1*	-65.2*	-2.5%
CC(=O)SC[C@@H](C)C(=O)N1CCC[C@H]1C(=O)N[C@@H](Cc1ccccc1)C(=O)O	x	x	x	x	-3.7%
Cc1sc2ncnc(N/N=C/c3ccccc3O)c2c1C	i	11.1%	-86.1*	-87.6*	-5.2%
COC(=O)Nc1ccc(OCc2ccccc2)cc1	x	-11.8%	0.2	-7.9	-0.9%
Cc1c(NC(=S)N/N=C/c2cc([N+](=O)[O-])ccc2O)c(=O)n(-c2ccccc2)n1C	i	-13.7%	-88.2*	x	2.7%
CCOC(=O)C1=C(C)NC(C)=C(C(=O)OCC)C1C(=O)OCC(=O)N1CC(C)OC(C)C1 (stereo not given)	i	-15.6%	-1.0	6.3	-0.8%
COc1cc2c(NC3CCN(C(C)C)CC3)nc(N3CCCN(C)CC3)nc2cc1OCCOCCN1CCCC1	x	x	x	x	-6.3%
Cc1ccc(NC(=O)CN2C(=O)N/C(=C/c3cc(C)n(-c4ccc(C(=O)O)cc4)c3C)C2=O)cc1	i	-45.6%	-17.3	-7.1	0.6%
COc1cccc(/C=N/NC(=O)c2ccc([N+](=O)[O-])cc2Cl)c1O	i	-19.0%	-89.4*	-87.8*	-3.4%
Cc1[nH]ccc(=O)c1OCc1c(Cl)cccc1Cl	-114.1%*	-20.5%	-0.2	8.0	-1.9%
CCc1n[nH]c(=S)n1/N=C/c1ccccn1	i	2.7%	1.2	-1.9	-1.0%
SMILES	pAkt inh	RGS4 inhibitor	Six1-Eya2 blk	CtBP-E1A inh	Glioma ERSR ind
CCCN1C(=O)c2ccc(C(=O)Nc3nccs3)cc2C1=O	-110.5%*	-19.9%	-0.6	6.2	0.9%
CC(C)(C)c1ccc(C(=O)C[n+]2cccc(Br)c2)cc1	x	x	x	x	-5.4%
CCC(=O)NC(c1ccco1)c1cc(Br)c2cccnc2c1O (stereo not given)	x	x	x	x	-3.0%
O=C(Nc1nc2ccccc2[nH]1)c1ccc(Cl)c(S(=O)(=O)N2CCCC2)c1	i	2.2%	u	-72.9*	-4.6%
COc1cc(/C=C(\C#N)C(=O)Nc2cccc(C(=O)O)c2)ccc1OCc1ccc(F)cc1	i	-47.3%	-13.5	-70.5*	4.0%
COc1ccc(NC(=O)CCCn2c(=O)[nH]c3ccccc3c2=O)cc1	-109.8%*	-11.6%	0.9	4.6	-6.2%
COC(=O)c1cc(NS(=O)(=O)c2ccc(N3CCC(C)CC3)c([N+](=O)[O-])c2)cc(C(=O)OC)c1	i	-10.9%	-18.2	-1.0	-2.5%
CCC(NC(C)C)C(O)c1ccc(O)c(O)c1 (stereo not given)	i	u	5.5	6.1	-3.2%
COc1ccc(/C=N/Nc2nonc2N)cc1	x	25.1%	-0.7	-0.7	-0.4%
CCNc1nc(NCC)nc(N/N=C/c2ccc([N+](=O)[O-])o2)n1	i	-14.3%	-83.5*	-85.4*	-1.7%
Cc1cc(/C=C2\C=Cc3ccccc32)cc(C)c1[N+](=O)[O-]	x	x	x	x	3.1%
N#C/C(=C\c1ccc(OC(=O)c2ccccn2)cc1)C(N)=O	i	3.6%	-89.8*	-4.1	-0.3%
CCOc1ccc2[nH]c(C)c(CN3CCN(CC)CC3)c(=O)c2c1	-122.1%*	-9.7%	-0.1	3.4	-4.8%
Oc1ccc(NC(=S)N=Nc2c(O)[nH]c3ccccc23)cc1	i	-43.8%	-71.4*	-72.3*	3.8%
CN(C)c1ccc(/C=C/c2cc(/C=C/c3ccc(N(C)C)cc3)c3ccccc3n2)cc1	x	x	x	x	-10.1%
S=C(NCCN1CCOCC1)N/N=C/c1cccs1	i	-3.9%	-0.9	x	-0.1%
CCOC(=O)c1oc2c(c1C)/C(=N/O)CCC2	i	-11.9%	-83.1*	-3.0	2.4%
O=[N+]([O-])c1cc(F)c2cccnc2c1O	i	-46.5%	-87.9*	x	-1.6%
Oc1cc2cc(-c3csc(-c4ccc(F)cc4)n3)cc3c2n1CCC3	x	x	x	x	1.3%
CN(C)C(=O)CSc1cccc2cccnc12	i	-49.0%	-91.4*	-94.4*	-0.2%
Cc1nc(C)n(CC(=O)NCC2Cc3cc(-c4cccc(OC(F)(F)F)c4)ccc3O2)n1 (stereo not given)	x	x	x	x	-0.3%
COC(=O)c1cc(=O)nc2sc3cc(OC)ccc3n12	-114.4%*	-39.8%	-1.8	8.2	-3.6%
O=C1c2ccccc2NC(c2ccc(Cl)cc2Cl)N1O (stereo not given)	-131.6%*	13.8%	0.8	-2.9	-1.6%
CC(=O)Oc1ccc(C(=O)OCC(=O)c2c(N)n(C)c(=O)n(C)c2=O)cc1OC(C)=O	i	-21.5%	-82.9*	-18.2	-5.1%
O=S(=O)(Nc1c(Br)cc(Br)c2cccnc12)C1CC1	x	-20.4%	x	x	-4.0%
COC(=O)/C(=C\c1ccc([N+](=O)[O-])cc1)NC(=O)c1ccccc1	i	6.1%	-24.9	-91.4*	-1.7%
CC(C)(C)C1=CC(=Nc2ccccc2N)C=C(C(C)(C)C)C1=O	i	-6.2%	-80.6*	-79.3*	-0.5%
